Compound activity (PubChem)
Only a selection was taken, and hits are over-represented in it overall.
KDM5B inh: inhibitors of human KDM5B histone demethylase; Potency, µM (titrated, usually from 57.7 µM), hits mostly inhibitors; hit rate 2.6% among 220,000; Q9UGL1; KDM5B demethylase, FDH-coupled NADH fluorescence (FDH is formaldehyde dehydrogenase); AID 1347165; active = well fitted inhibition curve with a large enough effect; also: nearly all actives have a fitted effect of over 70% in size
Target sequence (Q9UGL1 whole entry, looked up): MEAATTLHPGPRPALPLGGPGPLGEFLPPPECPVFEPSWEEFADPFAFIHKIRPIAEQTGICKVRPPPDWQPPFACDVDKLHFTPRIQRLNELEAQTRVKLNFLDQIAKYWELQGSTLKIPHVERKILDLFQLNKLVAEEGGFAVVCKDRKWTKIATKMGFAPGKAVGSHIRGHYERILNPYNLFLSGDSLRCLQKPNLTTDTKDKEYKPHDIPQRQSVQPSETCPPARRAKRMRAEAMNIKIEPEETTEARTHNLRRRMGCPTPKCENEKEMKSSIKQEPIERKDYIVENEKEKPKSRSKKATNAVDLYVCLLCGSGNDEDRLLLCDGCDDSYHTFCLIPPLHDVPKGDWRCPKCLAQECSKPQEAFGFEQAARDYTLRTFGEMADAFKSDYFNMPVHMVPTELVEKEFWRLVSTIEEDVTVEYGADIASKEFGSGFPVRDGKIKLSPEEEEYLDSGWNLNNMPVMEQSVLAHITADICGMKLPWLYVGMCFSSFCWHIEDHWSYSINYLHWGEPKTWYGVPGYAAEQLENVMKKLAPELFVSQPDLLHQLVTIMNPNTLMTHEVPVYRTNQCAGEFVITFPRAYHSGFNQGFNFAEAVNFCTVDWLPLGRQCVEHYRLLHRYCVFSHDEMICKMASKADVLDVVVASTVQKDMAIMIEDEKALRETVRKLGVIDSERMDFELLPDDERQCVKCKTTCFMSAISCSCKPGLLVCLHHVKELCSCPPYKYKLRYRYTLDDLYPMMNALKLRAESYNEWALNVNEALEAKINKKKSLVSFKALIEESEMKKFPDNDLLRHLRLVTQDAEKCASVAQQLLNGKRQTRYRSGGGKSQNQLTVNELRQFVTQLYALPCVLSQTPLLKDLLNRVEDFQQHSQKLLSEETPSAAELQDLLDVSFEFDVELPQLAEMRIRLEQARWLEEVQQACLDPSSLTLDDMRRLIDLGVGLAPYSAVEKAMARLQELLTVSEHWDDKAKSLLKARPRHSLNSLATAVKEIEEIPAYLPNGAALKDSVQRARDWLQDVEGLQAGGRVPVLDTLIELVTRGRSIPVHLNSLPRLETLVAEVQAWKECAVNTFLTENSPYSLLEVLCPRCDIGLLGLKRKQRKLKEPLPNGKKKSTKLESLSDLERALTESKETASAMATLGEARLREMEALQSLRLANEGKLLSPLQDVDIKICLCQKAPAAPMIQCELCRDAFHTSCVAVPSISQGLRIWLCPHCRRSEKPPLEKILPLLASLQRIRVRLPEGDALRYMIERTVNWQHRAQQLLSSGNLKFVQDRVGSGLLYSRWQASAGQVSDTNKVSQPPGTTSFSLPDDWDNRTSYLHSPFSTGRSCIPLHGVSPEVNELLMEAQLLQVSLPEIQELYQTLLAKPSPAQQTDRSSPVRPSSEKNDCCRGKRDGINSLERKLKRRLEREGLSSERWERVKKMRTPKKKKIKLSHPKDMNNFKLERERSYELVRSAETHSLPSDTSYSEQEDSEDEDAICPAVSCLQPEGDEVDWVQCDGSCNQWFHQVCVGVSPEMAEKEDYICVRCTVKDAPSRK
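qHTS format, multiple compound concentrations. Buffer 50 mM HEPES pH 7.5/0.01% Tween-20; 200 nM KDM5BΔAP final; 10 min compound preincubation; substrate-mix levels 12.5 µM peptide, 25 µM α-KG, 0.25 mM NAD⁺; 30 min RT; ΔRFU.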
Hits are given with their value; - = inactive.

SMILES | KDM5B inh
COc1ccc(-c2ccnc3nc(-c4ccco4)nn23)c(F)c1 | 16µM
CC(=O)Nc1ccc(SC(C)C(=O)c2ccc3c(c2)NC(=O)CO3)cc1 (centres undefined) | -
O=C1C(C2=CCCCC2)CCCC1C1=CCCCC1 (centres undefined) | -
COc1ccc(CC(=O)NC(C)c2nnc(SCC(=O)c3ccc(F)cc3)n2C)cc1 (centres undefined) | -
CN1CC(=O)N(C2CCC2)Cc2c1ncnc2N1CCC(c2ccccc2)CC1 | -
CNc1nnc(Sc2ccc(S(=O)(=O)NC(C)C)cc2[N+](=O)[O-])s1 | -
CCOCCCNC(=O)C(NC(=O)c1ccc(CC)cc1)C(C)C (centres undefined) | -
COc1cccc(CN2Cc3nc(-c4ccc(F)cc4)ccc3OCC2=O)c1 | -
CC(C)CSc1nnc(-c2c[nH]c3ccccc23)n1C1CC1 | -
Cc1nc(-c2ccc(OC3CCN(C(=O)Nc4ccccc4)C3)cc2)no1 (centres undefined) | -
Cc1cccc(C)c1OC(=O)c1ccc(C#N)cc1 | -
COc1ccccc1C(=O)Nc1ccnn1C1CCN(C(=O)C2CCCO2)CC1 (centres undefined) | -
CSc1cccc(NC(=O)/C=C/c2ccc(Cl)cc2Cl)c1 | -
O=C(c1ccccc1-c1ncc[nH]1)N1CC[C@@H](c2ccc3c(c2)OCO3)[C@H](O)C1 | -
COCCN1Cc2nc(Nc3ccc(F)c(Cl)c3)ccc2OCC1=O | -
CSC(C)C(=O)Nc1ccc(C)c(I)c1 (centres undefined) | -
CCOC(=O)c1sc(-c2ccc3c(c2)OCO3)cc1NC(=O)c1cnccn1 | -
Cc1cccc(NC(=O)Cn2c(C)cc3ccccc32)c1 | -
CN(C)C[C@@H]1CN(S(C)(=O)=O)C[C@H]1NC(=O)c1ccccc1 | -
COc1ccc(C(=O)NCCc2noc(-c3ccncc3)n2)cn1 | -
COc1cc2c(cc1OC)CN(C(=O)CCOc1ccccc1)CC2 | -
O=C(NCC1Cn2cccc2CN1Cc1ccccc1)c1n[nH]c2ccccc12 (centres undefined) | 14µM
O=C(c1ccc(Cn2cccn2)o1)N1CCCC2(CCC(=O)N(C3CC3)C2)C1 (centres undefined) | -
Cc1ccccc1CNC(=O)CCC[C@@H]1[C@H]2CCCN3CCC[C@@H](CN1Cc1cccnc1)[C@@H]23 | -
Cc1noc([C@@H](C)NC(=O)c2ccc(Cl)cc2)c1C(=O)O | -
SMILES | KDM5B inh
N#Cc1c(N)sc2c1CCCCC2 | -
CCOc1ccc(C2Cn3nnc(-c4nc(-c5ccccc5Br)no4)c3CO2)cc1 (centres undefined) | 22.4µM
CC(C)C(NC(=O)c1ccc(F)cc1)C(=O)NN (centres undefined) | -
COc1ccc(N2CCCCS2(=O)=O)cc1S(=O)(=O)NCc1ccncc1 | -
O=C(NCc1ccccc1)c1cc(-c2cccnc2)nc2ccccc12 | -
Cc1oc(-c2ccccc2)nc1C(=O)OCC(=O)NC1(C#N)CCCCC1 | -
Cc1nc2ncccn2c1C(=O)N[C@H]1[C@H]2CCO[C@H]2[C@@H]1N(C)C | 32µM
CC(C)CNc1nccc(C2(c3ccccc3Cl)CCNCC2)n1 | 22.4µM
CCONC(=O)CNC(=O)c1ccccc1 | -
CC(=O)c1ccc(NC(=O)[C@H](C(C)C)n2nnc3ccccc3c2=O)cc1 | -
COC(=O)c1ccc(NC(=O)COC(=O)c2oc3ccccc3c2C)cc1 | -
Cn1cc(C(=O)N2CCN(S(=O)(=O)c3cccc(Br)c3)CC2)c2ccccc21 | -
CCOCCCNC(=O)N1CCC(Cc2nc(-c3ccncc3)n[nH]2)CC1 | 31.6µM
O=C(CCc1ccccc1)NCc1nnc2c(-c3nc(C4CC4)no3)cccn12 | 28.2µM
CC(O)CCn1ccc2[nH]c(=O)c(C#N)cc2c1=O (centres undefined) | -
CCCNc1c(NC(=O)Nc2cc(C)cc(C)c2)c(=O)oc2ccccc12 | -
CCN(CC)C(=O)c1cccc(NC(=O)Cc2nc(-c3ccccc3)oc2C)c1 | -
CCn1cc(-c2cc3c(cn2)CN(CCc2ccccc2)CCN3)cn1 | 35.5µM
Cc1ccc2[nH]c(C(=O)N3CCC(=O)N(CC4CC4)C(C(C)C)C3)c(C)c2c1 (centres undefined) | -
CCN(CC)S(=O)(=O)c1ccc2c(c1)CC(C(=O)NCCc1ccc(Cl)cc1)N2C(C)=O (centres undefined) | -
Cc1noc2c(NCCN3CCOCC3)cc(-c3ccccc3)nc12 | -
CC(NC(=O)c1ccc(Br)o1)c1ccc(S(N)(=O)=O)cc1 (centres undefined) | -
Cc1ccccc1C(=O)NC(NC(=O)c1ccccc1C)c1ccccc1 | -
O=C(NCc1nnc2n1C(C(=O)O)CC2)c1cccc(Cl)c1 (centres undefined) | -
O=C1COc2ccc(-c3ccoc3)nc2CN1Cc1ccccc1 | 31.6µM
SMILES | KDM5B inh
COc1ccc(NC(=O)Nc2ccc3nc(N4CCOCC4)cc(C)c3c2)cc1OC | -
COCCNC(=O)c1ccc(-c2ncc3cnc(-c4cccc(F)c4)cn23)cc1 | 35µM
Cc1nc(CN2CC3(CCN(C)C3)c3cc(C(=O)Nc4ccccc4)ccc32)cs1 (centres undefined) | -
COc1cccc(CNC(=O)C(c2ccccc2)c2ccccc2)c1 | -
Cc1nc2c(OCC(=O)c3ccccc3)cccn2c(=O)c1-c1cc(C)n(-c2ccc(Cl)cc2)n1 | 16µM
Cc1cc(Cl)ccc1-c1cccc(CN)c1 | -
COc1ccc(-c2noc([C@@H]3CCCN3C(=O)Cc3ccc(C)cc3)n2)cc1 | -
CCCn1cc(CNC(=O)c2ccc3c(c2)n(CC)c(=O)c2ccnn23)c(C)n1 | 22µM
Cc1nc(CCNC(=O)C2CCC2)no1 | -
O=C(O)c1cc(Sc2ccccc2C(F)(F)F)nc2ccccc12 | -
O=C(NC1CCN(c2cc(-c3ccc(F)cc3)[nH]n2)CC1)c1ccc(F)cc1F | -
O=[S+]([O-])(c1ccc(Br)cc1)c1nnn2c1nc(NC1CCCC1)c1ccccc12 | -
Cc1c(Cl)cccc1NC(=O)Cn1c(C)cc2nc3n(c(=O)c21)CCCCC3 | -
NS(=O)(=O)c1ccc(N/N=C2/CCc3ccccc32)c([N+](=O)[O-])c1 | -
Cc1cc2oc(=O)cc(CN(C)CCOc3ccccc3F)c2cc1Cl | -
CC(=O)Nc1cc(-c2cc(C(=O)NCc3cc(C)on3)c3c(c2)N(C)CCO3)ccn1 | -
CCCn1nc(C(=O)N(CC)c2ccccc2C)c2ccccc2c1=O | -
O=C(CSc1ncnc2nc[nH]c12)NCc1cccc(Cl)c1 | -
CN(C)C[C@@H]1CN(Cc2ccccc2)C[C@H]1NC(=O)c1ccoc1 | -
Cc1oc(-c2nc(C#N)c(N(C)C)o2)cc1S(=O)(=O)N(C)c1ccccc1 | -
CC(C)OC(=O)c1nc2ccccc2nc1N1CCN(c2ccc(F)cc2)CC1 | -
Cc1cccc(C)c1N1CCN(C(=O)c2ccc3c(c2)OCO3)CC1 | -
COc1ccc(-c2cc3c(ccn3C(C)C)c(C(=O)NCc3c(C)cc(C)[nH]c3=O)n2)cc1 | 25.1µM
CN(C)C(=O)c1cc(Br)cn2ccnc12 | 35µM
